Results published in PubChem BioAssay AID1159580 (chemical genetic matrix, 2015).
Values joined by “and” are separate entries in the source; they are usually repeats but may differ in a detail not shown here. Identical values can stand only once. The whole screen tested about 5,500 compounds, of which about 2,000 (36%) were called active. About 18% were inconclusive and are not listed. Cut-off read from the data, not from the text of the source: active = normalized growth mostly below about 0.91 (no sharp cut-off); inconclusive = no clear call, values can overlap the other calls; inactive = mostly above about 0.92. The list shows a part of the results. The source holds several records for some structures; these can differ, active in one and inactive in another.

Experiment: chemical genetic growth profiling, strain panel (AID 1159580);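 note: tested at 20 µM; growth read once vehicle control cultures reached saturation at 30 °C; 1 = growth at the plate median or of vehicle wells; lower values mean less growth of the strain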
Settings: growth OD

Measured: normalized growth

O=C(CCCN1CCC(O)(c2ccc(Cl)cc2)CC1)c1ccc(F)cc1
active: S. cerevisiae deletion strains, locus YJR075W, strain HOC1, stronger effect = lower value 0.819 | S. cerevisiae deletion strains, locus YKR001C, strain vps1, stronger effect = lower value 0.247 | S. cerevisiae deletion strains, locus YLR027C, strain aat2, stronger effect = lower value 0.911 | S. cerevisiae deletion strains, locus YLR039C, strain RIC1, stronger effect = lower value 1.39 [resistant] | S. cerevisiae deletion strains, locus YLR058C, strain SHM2, stronger effect = lower value 0.746 | S. cerevisiae deletion strains, locus YLR268W, strain sec22, stronger effect = lower value 0.794 | S. cerevisiae deletion strains, locus YLR320W, strain mms22, stronger effect = lower value 0.49 | S. cerevisiae deletion strains, locus YLR330W, strain CHS5, stronger effect = lower value 0.849 | S. cerevisiae deletion strains, locus YLR342W, strain FKS1 (second series), stronger effect = lower value 0.726 | S. cerevisiae deletion strains, locus YLR357W, strain rsc2, stronger effect = lower value 1.19 [resistant] | S. cerevisiae deletion strains, locus YLR418C, strain cdc73, stronger effect = lower value 0.496 | S. cerevisiae deletion strains, locus YML016C, strain PPZ1, stronger effect = lower value 0.915 | S. cerevisiae deletion strains, locus YML032C, strain rad52, stronger effect = lower value 0.82 | S. cerevisiae deletion strains, locus YMR058W, strain fet3, stronger effect = lower value 0.821 | S. cerevisiae deletion strains, locus YMR125W, strain sto1, stronger effect = lower value 0.876 | S. cerevisiae deletion strains, locus YMR223W, strain ubp8, stronger effect = lower value 0.8 | S. cerevisiae deletion strains, locus YMR307W, strain GAS1, stronger effect = lower value 0.526 | S. cerevisiae deletion strains, locus YNL067W, strain RPL9B, stronger effect = lower value 0.844 | S. cerevisiae deletion strains, locus YNL071W, strain lat1, stronger effect = lower value 0.552 | S. cerevisiae deletion strains, locus YNL175C, strain NOP13, stronger effect = lower value 0.664 | S. cerevisiae deletion strains, locus YNL233W, strain BNI4, stronger effect = lower value 0.751 | S. cerevisiae deletion strains, locus YNL248C, strain rpa49, stronger effect = lower value 0.818 | S. cerevisiae deletion strains, locus YNL307C, strain MCK1, stronger effect = lower value 0.815 | S. cerevisiae deletion strains, locus YNL322C, strain KRE1 (second series), stronger effect = lower value 1.11 [resistant] | S. cerevisiae deletion strains, locus YNL322C, strain KRE1, stronger effect = lower value 0.884 | S. cerevisiae deletion strains, locus YNR052C, strain pop2, stronger effect = lower value 0.737 | S. cerevisiae deletion strains, locus YOR001W, strain rrp6, stronger effect = lower value 0.871 | S. cerevisiae deletion strains, locus YOR070C, strain gyp1, stronger effect = lower value 0.29 | S. cerevisiae deletion strains, locus YOR184W, strain ser1, stronger effect = lower value 0.847 | S. cerevisiae deletion strains, locus YOR270C, strain vph1, stronger effect = lower value 0.381 | S. cerevisiae deletion strains, locus YOR290C, strain snf2, stronger effect = lower value 0.843 | S. cerevisiae deletion strains, locus YPL051W, strain arl3, stronger effect = lower value 0.789 | S. cerevisiae deletion strains, locus YPL106C, strain sse1, stronger effect = lower value 1.17 [resistant] | S. cerevisiae deletion strains, locus YPR163C, strain tif3, stronger effect = lower value 0.575 | S. cerevisiae deletion strains, strain wtn01, stronger effect = lower value 0.776 | S. cerevisiae strains, strain wild type, stronger effect = lower value 0.833
inactive: S. cerevisiae deletion strains, locus YJR043C, strain POL32, stronger effect = lower value 0.93 | S. cerevisiae deletion strains, locus YJR066W, strain TOR1, stronger effect = lower value 0.939 | S. cerevisiae deletion strains, locus YKL009W, strain mrt4, stronger effect = lower value 0.963 | S. cerevisiae deletion strains, locus YKL068W, stronger effect = lower value 1.02 | S. cerevisiae deletion strains, locus YKL085W, strain MDH1 (second series), stronger effect = lower value 1.02 | S. cerevisiae deletion strains, locus YKL085W, strain MDH1, stronger effect = lower value 1.02 | S. cerevisiae deletion strains, locus YKL160W, strain elf1, stronger effect = lower value 0.904 | S. cerevisiae deletion strains, locus YKR026C, strain gcn3, stronger effect = lower value 1.03 | S. cerevisiae deletion strains, locus YKR091W, strain srl3, stronger effect = lower value 1.03 | S. cerevisiae deletion strains, locus YLL001W, strain dnm1, stronger effect = lower value 0.958 | S. cerevisiae deletion strains, locus YLL026W, stronger effect = lower value 0.947 | S. cerevisiae deletion strains, locus YLL041C, strain sdh2, stronger effect = lower value 1.02 | S. cerevisiae deletion strains, locus YLR102C, strain apc9, stronger effect = lower value 1.02 | S. cerevisiae deletion strains, locus YLR113W, strain HOG1, stronger effect = lower value 1.03 | S. cerevisiae deletion strains, locus YLR221C, strain rsa3, stronger effect = lower value 0.923 | S. cerevisiae deletion strains, locus YLR258W, strain gsy2, stronger effect = lower value 0.938 | S. cerevisiae deletion strains, locus YLR262C, strain YPT6 (second series), stronger effect = lower value 0.893 | S. cerevisiae deletion strains, locus YLR262C, strain YPT6, stronger effect = lower value 1.37 | S. cerevisiae deletion strains, locus YLR342W, strain FKS1, stronger effect = lower value 1.01 | S. cerevisiae deletion strains, locus YLR370C, strain arc18, stronger effect = lower value 0.965 | S. cerevisiae deletion strains, locus YLR371W, strain rom2, stronger effect = lower value 1 | S. cerevisiae deletion strains, locus YLR384C, strain iki3, stronger effect = lower value 0.999 | S. cerevisiae deletion strains, locus YML120C, strain ndi1, stronger effect = lower value 0.932 | S. cerevisiae deletion strains, locus YML124C, strain tub3, stronger effect = lower value 0.994 | S. cerevisiae deletion strains, locus YMR078C, strain ctf18, stronger effect = lower value 1.01 | S. cerevisiae deletion strains, locus YMR129W, stronger effect = lower value 1.03 | S. cerevisiae deletion strains, locus YMR205C, strain PFK2, stronger effect = lower value 0.949 | S. cerevisiae deletion strains, locus YMR231W, strain pep5, stronger effect = lower value 1.01 | S. cerevisiae deletion strains, locus YMR263W, strain SAP30, stronger effect = lower value 0.996 | S. cerevisiae deletion strains, locus YNL183C, strain NPR1, stronger effect = lower value 0.971 | S. cerevisiae deletion strains, locus YNL197C, strain WHI3, stronger effect = lower value 0.997 | S. cerevisiae deletion strains, locus YNL209W, strain ssb2, stronger effect = lower value 0.933 | S. cerevisiae deletion strains, locus YNL224C, strain SQS1, stronger effect = lower value 1.04 | S. cerevisiae deletion strains, locus YNL250W, strain rad50, stronger effect = lower value 1 | S. cerevisiae deletion strains, locus YNL271C, strain bni1, stronger effect = lower value 1 | S. cerevisiae deletion strains, locus YNL298W, strain CLA4, stronger effect = lower value 1.02 | S. cerevisiae deletion strains, locus YNR049C, strain mso1, stronger effect = lower value 1.04 | S. cerevisiae deletion strains, locus YOL012C, strain htz1 1.18 | S. cerevisiae deletion strains, locus YOL147C, strain pex11, stronger effect = lower value 0.941 | S. cerevisiae deletion strains, locus YOR061W, strain CKA2, stronger effect = lower value 0.942 | S. cerevisiae deletion strains, locus YOR069W, strain VPS5, stronger effect = lower value 0.963 | S. cerevisiae deletion strains, locus YOR080W, strain dia2, stronger effect = lower value 0.969 | S. cerevisiae deletion strains, locus YOR083W, strain WHI5 (second series), stronger effect = lower value 0.977 | S. cerevisiae deletion strains, locus YOR083W, strain WHI5, stronger effect = lower value 0.944 | S. cerevisiae deletion strains, locus YOR106W, strain vam3, stronger effect = lower value 0.935 | S. cerevisiae deletion strains, locus YOR136W, strain idh2, stronger effect = lower value 0.98 | S. cerevisiae deletion strains, locus YOR144C, strain elg1, stronger effect = lower value 1 | S. cerevisiae deletion strains, locus YOR231W, strain MKK1, stronger effect = lower value 0.991 | S. cerevisiae deletion strains, locus YOR265W, strain rbl2, stronger effect = lower value 0.974 | S. cerevisiae deletion strains, locus YOR316C, strain cot1, stronger effect = lower value 1.02 | S. cerevisiae deletion strains, locus YPL078C, strain atp4, stronger effect = lower value 0.914 | S. cerevisiae deletion strains, locus YPL240C, strain hsp82, stronger effect = lower value 1 | S. cerevisiae deletion strains, locus YPL256C, strain CLN2, stronger effect = lower value 0.99 | S. cerevisiae deletion strains, locus YPR119W, strain clb2, stronger effect = lower value 1.04 | S. cerevisiae deletion strains, locus YPR141C, strain kar3, stronger effect = lower value 1.04 | S. cerevisiae deletion strains, locus YPR167C, strain met16, stronger effect = lower value 0.942
0.89 (active) and 0.969 (inactive): S. cerevisiae deletion strains, locus YPL241C, strain CIN2, stronger effect = lower value
0.826 (active) and 0.893 (inactive): S. cerevisiae deletion strains, locus YNL153C, strain GIM3, stronger effect = lower value
